Measured values as given in PMC13494018.
A number with no mark means an inactive call. How the calls were made is not given here.

B1: d1r8_design_ppi_889_dldesign_0_cycle1_af2pred (protein)
chain: AMAAAIAAVAASARAAAAIGRADPAAAPGAAAFLDVAAETLAALAKADPAHAAQANAAAAEARATAAELRAAAAA
B2: d1r11_design_ppi_982_dldesign_0_cycle1_af2pred (protein)
chain: AAAARAQAAQVVADSARAAAKEAEAKAKEAEAKDPAYGKELKANAEKLKAAAEAAEADPAALPEAVKTLIEQTSNMRALEAKLAA
B3: d1r12_design_ppi_153_dldesign_0_cycle1_af2pred (protein)
chain: AAAHEAFVAEVTAVADAAADAASAAWLAGQTAGPEWRAVADRLVALAREALRAAADPARAPEARRAAAEAAALAAEAAALVAAA
B4: d1r11_design_ppi_712_dldesign_0_cycle0_af2pred (protein)
chain: MTPEEKAARLAAAADAYIKMAKAALAAGKLEEAKEFAEAALKAAKEAEKLDPELGAKKAAEAKAVKAEIDAA
B5: d1r11_design_ppi_170_dldesign_0_cycle0_af2pred (protein)
chain: ASPEELTLTARALAFAGGSPEWRPLLQEAIAAYATAEASDPATGAAARAKADAITAELVERYRAAEAAEAAAAA
B6: d1r12_design_ppi_675_dldesign_0_cycle0_af2pred (protein)
chain: DEARRAGALAFAEQLRASFAATRAAAAALPRASAAAALAGIAASAKQLGAVVPEAAELAAEAAAAAAAVAA
B7: d1r8_design_ppi_934_dldesign_0_cycle1_af2pred (protein)
chain: ASPLERAESLREFLHTVADAMAKNVGAEGQKVADAAKAAGDAAVAAARAAGTPEAYEAARDTLRALTADVIKAYMAALS
B8: d1r8_design_ppi_934_dldesign_0_cycle0_af2pred (protein)
chain: ASALARAESQLAFLNTVADAMATQTGEEGAKIAAEAKAAGDAALAAAKASGTPAAYEAATAQLNALTAQVQRETMARLA
B9: d1r11_design_ppi_238_dldesign_0_cycle0_af2pred (protein)
chain: AAAAAAAAAAAALAEAAARAAAATDVTTKVGAALTAQNPSVKPITDAAVEKMKQAAAVVADPAKAAAYQKEAGDLLTQALRQVAAARR
B10: d1r11_design_ppi_310_dldesign_0_cycle1_af2pred (protein)
chain: EAAAAAALTAKAQALYAKYVAAAKAAQAALAGTEAHKEIAALLAQAEAAADDIGLALALASTAANLAAAKLAAALA
B11: d1r12_design_ppi_352_dldesign_0_cycle0_af2pred (protein)
chain: SRARANYAQLVAESAEGGAKAAEAKAKAAKAAGDEATAKKYEEAAELYREGAALAKAGDIAGAVAKINEAAALLAA
B12: d1r11_design_ppi_865_dldesign_0_cycle0_af2pred (protein)
chain: DAELKAQAAKIAKEAIEKAKKAKDKNEVWRYASQGLAQLTRIAAAGSPEVKAFAAEQAKKLTEEAEKIVAAL
B13: d1r12_design_ppi_352_dldesign_0_cycle1_af2pred (protein)
chain: SAARARYAALVAESAEVGAATYDAAAKAAEAAGDAATAAKYKEAAALYKAGADAAKAGDIAAAVAKINAAAALVAA
B14: d1r8_design_ppi_923_dldesign_0_cycle0_af2pred (protein)
chain: AAEMAATAAYVSEVAARAQAEDPSLGPEVNRLFALLARAGAAYAADPAAGAAVAAEARAYAEELDKRLEAAL
B15: d1r11_design_ppi_322_dldesign_0_cycle0_af2pred (protein)
chain: DTAEKAREVAKKAVEVAKEAAEKDPRAQAVYETAKIVAEGVEALVAAGQTELALRQAETQLKIAEKVLKEVLA
B16: d1r11_design_ppi_301_dldesign_0_cycle0_af2pred (protein)
chain: SLLEEAKKLAEELKELLKKAKEALADPEKAKELIKKAEEANKKLVELAVEAAKAGDHESAALANRAALEGQRKIAEIKAQLAA
B17: d1r12_design_ppi_87_dldesign_0_cycle1_af2pred (protein)
chain: GAALEEAERLMEEAEAALAQAEATGDQRLLGAAMAAAERAVELATREASPEEAAEVERRAAELFARAAEVSQRIAAALLARAAAQA
B18: d1r12_design_ppi_408_dldesign_0_cycle1_af2pred (protein)
chain: MEALAQAGHAANQAAAADPAQAPRAAALLREMIAHARAASAAWLEAQALEAAGGDPAAVAAARAAAAEHQAKAEALAAELKALAEAAA
B19: d1r11_design_ppi_369_dldesign_0_cycle0_af2pred (protein)
chain: MQERLDAYNAEAGAALEAAAASTDGARRLALMRKAAGLGLAAAGYAAGPEAGEAAEKQAEARFAAADAALA
B20: d1r11_design_ppi_627_dldesign_0_cycle1_af2pred (protein)
chain: AEEVAARAAELTRTVHHGSPEEATAAARELTALVAAASPEAAAAGRRAIAETNKALLAETAAARAAAAAAAAAAAAAAAAAAA
B21: d1r8_design_ppi_870_dldesign_0_cycle1_af2pred (protein)
chain: EAEANQQAMNLLMRAAALQPRDREKAREAVEEGRKVAKDEETKKLLEEAVKALDGDVDEAIAVLLETAKKISERAREAAA
B22: d1r8_design_ppi_838_dldesign_0_cycle1_af2pred (protein)
chain: NAGELLGKALELLEEASRLAKEDYEKAKEAAEKAIEYAEKAAAADPAHAPALVAVKSAARNIIEQAKKNEAARKAA
B23: d1r12_design_ppi_293_dldesign_0_cycle1_af2pred (protein)
chain: AAAAEAARKAALAAAADAHAAGAQAALRAARQAAERGDPEAARTFMDLALTSAQQARDLYDEAGFPEKGKAVYEATRAAVAEVEALL
B24: d1r12_design_ppi_387_dldesign_0_cycle1_af2pred (protein)
chain: MEAARAAFERRKAALEADRAEAEALLADPATAAEGRALLAALAVRAKAYGKLFAAHDPELGAELTALGEEAAALA
B25: d1r8_design_ppi_849_dldesign_0_cycle0_af2pred (protein)
chain: DDAAKAAELTALVLEEEAADPVRAGEVGAARARELGLSAAGILAVLDRVVAEAAPSGETVRALMRAAIEAAQA
B26: d1r11_design_ppi_189_dldesign_0_cycle1_af2pred (protein)
chain: AAAEKAKLGFQLLNQLQKAQQAVAAGAAAGATAAEFEALAAQAQKAKEEGKQTILADTVQAAADVVIAAARAAAAAAKARAA
B27: d1r11_design_ppi_712_dldesign_0_cycle1_af2pred (protein)
chain: MTPAQQAAQLANQANSYITMAKAALAAGDLETAKEFAELAIEYATQAQKLDPALGTAVKAEAEAVLAQVNAA
B28: d1r8_design_ppi_886_dldesign_0_cycle1_af2pred (protein)
chain: AKAAELAAEGKALAEQLAKEGAADGEKGIELLKQGSALVRELEALGAEDPEYAEAAKAAQAALQAAVAAFAAASIAKAAAA
B29: d1r11_design_ppi_223_dldesign_0_cycle1_af2pred (protein)
chain: AAEAQALAAQAKKLADEAAKEAASPKSGELLGKAIELAMQANTLDPALGGQLSKYIAATAAAAAAKAAAEAAA
B30: d1r8_design_ppi_843_dldesign_0_cycle0_af2pred (protein)
chain: AEEARRAEAAARLEAAVAAGQATLVEVNKAAAATGDAALAEAALALSRAIAEGRRLGREGRYEEGAALVEAATKAAKATLAA
B31: d1r12_design_ppi_822_dldesign_0_cycle1_af2pred (protein)
chain: AAAARAAEAAALAAAVTAAAAAVAAAVAAGTPDEGRAAARAFGRAALGAAARLPEVAPAVDAAADVVSDAYVAAVAAR
B32: d1r12_design_ppi_102_dldesign_0_cycle0_af2pred (protein)
chain: AAAEAAARLAEAEALLAKAKEHAKKAKEAAKAGDLAAANQHATAASAAALAIKELGAPADIQAAADAAVAEAMDAVVAAAKAR
B33: d1r11_design_ppi_51_dldesign_0_cycle1_af2pred (protein)
chain: AEVEKKAKEAKKKVEEAKKKMEEAEKAGDAEALRKAAAEANKKAIELASAALAEKDAETAKALAEAAQKLVEIALRANEAMAKLER
B34: d1r11_design_ppi_460_dldesign_0_cycle1_af2pred (protein)
chain: AAEEALKRAEELAKEVIELAEKVPEAAALGKKVREALEAARHGAESLMRAAARSTPEAAAVMNESAIAMNEAAIKLAEELRKEIEKIA
B35: d1r12_design_ppi_474_dldesign_0_cycle0_af2pred (protein)
chain: KEELKKEIKKLAKKAKEHAEEAKRTAGDLGAMARHTTEAAAAAEKAQALAAKSGDEEAKKLAKEAKEAAAEATEHLVEAARAAA
B36: d1r8_design_ppi_906_dldesign_0_cycle1_af2pred (protein)
chain: AAEAAERADRGQGTLIAMEAEARLAAIAKAHPEVAALAAAAAERVRAAAPLPAAEVRAVAERELAEVEAALAAA
B37: d1r12_design_ppi_408_dldesign_0_cycle0_af2pred (protein)
chain: SLELAEAAHAAGRAAAADPARAAEAGALLKDMIAYALAASAAYREAEALRAAGGDQAAIDAAEAEAKAYEAKSKEKAAELKALAAAAA
B38: d1r8_design_ppi_953_dldesign_0_cycle1_af2pred (protein)
chain: SAAAELALKSLQAALAAAKAAAKAYGPAAAEAHLKNALLLADSYAAATDAAAGAALKAKVEAEAAAAMAAV

target: CD276, Q5ZPR3
Sequence (Q5ZPR3 whole entry): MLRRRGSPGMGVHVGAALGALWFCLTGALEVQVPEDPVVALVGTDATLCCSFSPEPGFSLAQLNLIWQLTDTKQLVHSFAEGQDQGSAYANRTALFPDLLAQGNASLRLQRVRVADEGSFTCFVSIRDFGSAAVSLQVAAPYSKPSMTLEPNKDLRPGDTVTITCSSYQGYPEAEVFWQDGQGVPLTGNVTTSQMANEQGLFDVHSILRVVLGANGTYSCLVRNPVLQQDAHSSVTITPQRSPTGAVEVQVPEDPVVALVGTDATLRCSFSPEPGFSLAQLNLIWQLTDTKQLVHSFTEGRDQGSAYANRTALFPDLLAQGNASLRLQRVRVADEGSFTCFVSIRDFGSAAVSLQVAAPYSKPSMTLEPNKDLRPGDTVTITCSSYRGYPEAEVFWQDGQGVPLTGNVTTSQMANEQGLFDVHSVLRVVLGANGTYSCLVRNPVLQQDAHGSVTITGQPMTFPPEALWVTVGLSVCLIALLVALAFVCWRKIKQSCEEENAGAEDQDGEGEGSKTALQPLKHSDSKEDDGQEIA

Binder | binding in a display sort
B1 | not found
B2 | not found
B3 | not found
B4 | not found
B5 | not found
B6 | not found
B7 | not found
B8 | not found
B9 | not found
B10 | not found
B11 | not found
B12 | not found
B13 | not found
B14 | not found
B15 | not found
B16 | not found
B17 | not found
B18 | not found
B19 | not found

Binder | binding in a display sort
B20 | not found
B21 | not found
B22 | not found
B23 | not found
B24 | not found
B25 | not found
B26 | not found
B27 | not found
B28 | not found
B29 | not found
B30 | not found
B31 | not found
B32 | not found
B33 | not found
B34 | not found
B35 | not found
B36 | not found
B37 | not found
B38 | not found
